# CCHF vOTU inh-1 – CCHFV vOTU protease inhibition. Pep-AMC fluorescence. inhibition, % at 11.5 µM. 0.55% of 370,000 active. AID 651958; further: 0% = vehicle wells with enzyme and 100% = no enzyme wells
# Mtb FBA inh – Mtb fructose-bisphosphate aldolase inhibition; inhibition, % at 1 µM; purified M. tuberculosis FBA, fluorescence read-out; 2.3% of 360,000 active; in the data active means inhibition above about 27%;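 further: 0% = vehicle and 100% = reference inhibitor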
# GDH-TPI counter – GDH-TPI coupled enzyme inhibition counter-screen; inhibition, % at 4.8 µM; 1.2% of 360,000 active; GDH-TPI coupled enzyme counterscreen, NADH absorbance;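 further: 0% = DMSO wells and 100% = wells lacking the enzyme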
# RecA splice inh – inhibitors of M. tuberculosis RecA intein splicing; P9WHJ3; cell-free RecA intein splicing, fluorescence; inhibition, % (no concentration beside the values); 0.75% of 290,000 active; AID 2221; in the data active means inhibition above about 30%;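 further: 0% = vehicle wells and 100% = reference inhibitor control wells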
# Target sequence (P9WHJ3 whole entry, looked up, canonical isoform): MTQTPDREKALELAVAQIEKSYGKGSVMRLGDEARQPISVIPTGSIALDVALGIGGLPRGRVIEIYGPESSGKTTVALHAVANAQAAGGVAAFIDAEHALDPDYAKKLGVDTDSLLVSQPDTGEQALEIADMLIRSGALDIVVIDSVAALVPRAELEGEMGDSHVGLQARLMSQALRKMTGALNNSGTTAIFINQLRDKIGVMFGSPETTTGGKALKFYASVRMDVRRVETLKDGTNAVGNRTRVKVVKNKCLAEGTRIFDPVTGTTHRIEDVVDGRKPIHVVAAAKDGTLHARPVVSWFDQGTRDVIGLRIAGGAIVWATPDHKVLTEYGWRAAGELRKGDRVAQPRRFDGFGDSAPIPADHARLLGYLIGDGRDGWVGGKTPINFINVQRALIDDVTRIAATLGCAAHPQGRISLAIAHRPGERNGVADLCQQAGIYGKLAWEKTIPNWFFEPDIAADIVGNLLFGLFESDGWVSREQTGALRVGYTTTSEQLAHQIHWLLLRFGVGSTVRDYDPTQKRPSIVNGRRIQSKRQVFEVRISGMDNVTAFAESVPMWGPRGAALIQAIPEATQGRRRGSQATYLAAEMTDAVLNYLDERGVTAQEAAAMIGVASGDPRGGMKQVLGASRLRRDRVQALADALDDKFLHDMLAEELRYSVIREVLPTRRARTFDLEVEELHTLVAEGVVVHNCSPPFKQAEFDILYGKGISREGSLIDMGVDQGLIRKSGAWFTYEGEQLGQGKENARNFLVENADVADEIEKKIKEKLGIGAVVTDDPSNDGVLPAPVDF
# CCHF vOTU inh-2 – CCHFV vOTU protease inhibition, confirmation; shares compounds with CCHF vOTU inh-1; Recombinant CCHFV vOTU, Pep-AMC fluorescence; inhibition, % at 11.5 µM; 17% of 1,900 active; AID 686976
# Numbers without * were called inactive; · = no result given. Hits are enriched below; roughly 4.2% of the tested compounds scored in any of these assays. Unless noted, no stated cut-off is given here; in the data, active means inhibition above about 30%; inactive means the rest.
SMILES,CCHF vOTU inh-1,Mtb FBA inh,GDH-TPI counter,RecA splice inh,CCHF vOTU inh-2
Cc1cc(C)c(NC(=O)CNC(=O)COC(=O)C2CCN(c3ccc(C(F)(F)F)cn3)CC2)c(C)c1,34*,6,-1,1,2
CCOC(=O)CC1COCCN1C(=O)c1cc(COc2ccc(F)cc2Cl)on1 (stereo not given),1,3,12,7,·
C[C@H](O)[C@@H]1CN2CCc3ccc(-c4ccc5c(c4)OCO5)cc3[C@@H]2C[C@@H]1N(C)C(=O)Nc1ccccc1,3,·,·,·,·
Cc1ccc(C(=O)N/C(=C/c2cn(-c3ccccc3)nc2-c2ccccc2)C(=O)O)cc1,39*,0,22,8,1
COc1ccc2c(c1)c(=O)oc1cc(OCC(=O)NCC3CCC(C(=O)O)CC3)ccc12 (stereo not given),-11,15,11,-4,·
COc1cc2c(cc1OC)-c1cc(Nc3ccc(C)cc3)nc(=O)n1CC2,5,-1,18,2,·
Cc1cc2c(N)cccc2nn1,111*,-6,15,60*,2
COc1ccc(-n2c3nc4ccccc4nc3c3c(=N)oc(C)nc32)cc1,69*,13,18,72*,36*
COc1ccc(/C=C2\CCn3c2nc2ccccc2c3=O)cc1OC,·,-1,9,·,·
CCN1/C(=C\C=C(C(C)=O)C(C)=O)Sc2ccccc21,37*,-42,-2,-3,25
FC(F)(F)C1=Nc2cccc3cccc(c23)N1,41*,-3,14,·,17
CCCCCCCNC(=O)C1(CC2CC(c3ccc(Cl)cc3)=NO2)CCN(C(=O)OC(C)(C)C)CC1 (stereo not given),8,0,-5,3,·
COc1ccc(-c2csc(NC(=O)c3ccccc3NS(=O)(=O)c3ccc(F)c(F)c3)n2)cc1,37*,3,15,21,9
CCCCCCCCN1C(=O)[C@H](CC(=O)NCc2ccc(OC)c(OC)c2)C[C@@]2(C(=O)OCC)CCCC=C12,39*,·,·,·,16
COC(=O)Nc1ccc(S(=O)(=O)N2CCC(C(=O)N(C)C3CCCCC3)CC2)cc1,31*,-1,1,1,-19
Oc1ccccc1-c1ccn[nH]1,-16,0,0,·,·
COc1cccc2sc(Nc3nnc(-c4cccs4)o3)nc12,-13,15,17,-12,·
CCOCCCNC1=C(Cl)C(=O)c2ccccc2C1=O,46*,-3,14,20,60*
C=CCn1c(SCC(=O)Nc2cc(C)on2)nnc1-c1ccccc1F,0,-3,-3,·,·
COC(=O)[C@]12CCCCC=C1N(Cc1ccc(OC)cc1)C(=O)[C@@H]2CC(=O)NCc1ccc(C)o1,6,·,·,·,·
CCOCCOc1cc(NCc2ccccc2)c2ncn(C(C)C)c2c1,30*,1,1,·,4
CCc1cc(C(=O)O)c(NC(=O)/C=C/c2ccc(OC)c(OC)c2)s1,33*,-4,18,-1,9
Cc1ccc(-c2nc3cnccn3c2Nc2ccccc2)o1,-7,2,26,-27,·
CCN(CC)c1ccc(/C=C2\SC(=O)N(C(C)C)C2=O)o1,·,1,-6,-1,·
COc1ccccc1N1Cc2ccc(OC)c(OC)c2C1=O,-2,5,8,0,·
SMILES,CCHF vOTU inh-1,Mtb FBA inh,GDH-TPI counter,RecA splice inh,CCHF vOTU inh-2
CCOc1ccc(C(=O)C(C)OC(=O)C2CCN(c3ccc(C(F)(F)F)cn3)CC2)cc1 (stereo not given),35*,0,-3,7,10
COc1ccc(-c2nc(CCl)cs2)cc1,0,3,-12,3,·
O=C1C(Cl)=C(NCCCO)C(=O)c2ccccc21,45*,-5,13,17,48*
CC(=O)[C@H]1[C@@H]2C(=O)N(c3cccc(Cl)c3)C(=O)[C@@H]2[C@H]2c3ccccc3C=CN21,94*,0,10,-12,82*
CC1=NN(c2ccccc2)C(=O)/C1=C/N(C)C,4,-2,14,1,·
O=C(O)c1cccc(NC2=C(N3CCOCC3)C(=O)c3ccccc3C2=O)c1,79*,11,17,17,93*

# Assay outcomes from PubChem BioAssay.
